According to PubChem BioAssay (EPA / NIEHS):
Records with an inconclusive call do not appear. Activity calls are given as the source filed them. Rule for the calls, unless noted: active = hit-call score of the fitted dose curve at least 0.9, where 1 is the maximum; inactive = score below 0.9.

Columns and labels:
[1] = ATG_NFI_CIS: Attagene CIS-FACTORIAL HepG2 Assay for human Nuclear Factor I (NFI) (AID 2282989); conditions: HepG2 cis-regulatory reporter, NFI response element transcription; actives raise or lower the signal
How it was run: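 Endogenous TF activity in HepG2 cells transiently transfected with cis-element-driven multiplexed reporter units, read 24 h after dosing. Reporter mRNA quantified by RT-PCR, 6-FAM labelling, HpaI digestion and capillary electrophoresis; bidirectional fit versus DMSO.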

[2] = biological target: Myc proto-oncogene protein (Homo sapiens) (UniProt P01106); test: ATG_Myc_CIS: Attagene CIS-FACTORIAL HepG2 Assay for human Myelocytomatosis (Myc) Proto-Oncogene Transcription Factor (AID 2282990); conditions: HepG2, Attagene cis-reporter transcription factor activity; actives raise or lower the signal
How it was run: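 After 24 h chemical treatment of HepG2 cells carrying multiplexed cis-regulated reporter constructs, reporter transcripts quantified by RT-PCR and capillary electrophoresis of fluorescent fragments. Gain or loss fitted against DMSO baseline.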

[3] = ATG_NF_kB_CIS: Attagene CIS-FACTORIAL HepG2 Assay for human Nuclear Factor Kappa B (NF-kB) (AID 2282991); conditions: HepG2 Attagene cis-factorial NF-kB reporter mRNA; actives raise or lower the signal
How it was run: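 HepG2 cells transfected with cis-promoter-driven reporter units, so endogenous transcription factor activity is measured. Reporter mRNA quantified 24 h after dosing by RT-PCR and capillary electrophoresis, with bidirectional fitting against DMSO.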

[4] = ATG_NRF2_ARE_CIS: Attagene CIS-FACTORIAL HepG2 Assay for human Nuclear Factor Erythroid 2 Related Factor 2 (NFR2) response to Antioxidant Response Elements (ARE) (AID 2282992); conditions: HepG2 Attagene ARE/NRF2 reporter, transcription factor activity; actives raise or lower the signal;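 for AC50: reporter mRNA level measured by RT-PCR and capillary electrophoresis fluorescence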
How it was run: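 Fluorescence intensity of reporter-specific cDNA fragments, separated by capillary electrophoresis, reflects mRNA induction in transfected HepG2 cells at 24 h. Activity is fitted bidirectionally, DMSO serving as baseline.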

[5] = ATG_Oct_MLP_CIS: Attagene CIS-FACTORIAL HepG2 Assay for human Octamer-Binding Transcription Factor (Oct) (AID 2282993); conditions: HepG2 Attagene cis-factorial Oct reporter, mRNA; actives raise or lower the signal
How it was run: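 HepG2 cells transiently transfected with cis-element-driven reporter transcription units (endogenous TF activity); 24 h compound exposure. Reporter mRNA quantified by RT-PCR, 6-FAM labelling, HpaI digestion and capillary electrophoresis; bidirectional fit versus DMSO baseline.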

[6] = biological target: Cellular tumor antigen p53 (Homo sapiens) (UniProt P04637); test: ATG_p53_CIS: Attagene CIS-FACTORIAL HepG2 Assay for human p53 Transcription Factor (AID 2282994); conditions: HepG2 p53 cis-element reporter, Attagene mRNA; actives raise or lower the signal
How it was run: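 Transiently transfected HepG2 (multiple cis reporter transcription units); exposure 24 h; reporter RNA via RT-PCR, 6-FAM extension, 2 h HpaI digest at 37 C, CE detection; DMSO baseline.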

[7] = biological target: human Peroxisome Proliferator-activated Receptor alpha (PPARa), PPARA (gene 5465) (UniProt Q07869); test: ATG_PPARa_TRANS: Attagene TRANS-FACTORIAL HepG2 Assay for human Peroxisome Proliferator-activated Receptor alpha (PPARa) (AID 2283001; active = hit-call score of the fitted dose curve at least 0.9, where 1 is the maximum;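 for AC50: potency for gain of reporter signal over DMSO so agonist or activator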)
How it was run: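 Transfected HepG2 cells treated with test chemical for 24 h. RNA isolated, reverse-transcribed with oligo(dT), PCR-amplified, FAM-labelled and HpaI-digested. Fragments sized by capillary electrophoresis; gain-of-signal fit relative to DMSO.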

[8] = biological target: human Peroxisome Proliferator-activated Receptor delta (PPARd), PPARD (gene 5467) (UniProt Q03181); test: ATG_PPARd_TRANS: Attagene TRANS-FACTORIAL HepG2 Assay for human Peroxisome Proliferator-activated Receptor delta (PPARd) (AID 2283002; active = hit-call score of the fitted dose curve at least 0.9, where 1 is the maximum)
How it was run: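 Read-out is induced reporter mRNA, quantified by RT-PCR with fluorescent labelling and capillary electrophoresis after 24 h dosing. Cells are HepG2 transiently carrying multiple GAL4-UAS reporter units driven by exogenous NR-GAL4 chimeras; DMSO serves as baseline.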

[9] = biological target: Nuclear receptor subfamily 1 group I member 2 (Homo sapiens) (UniProt O75469); test: ATG_PXR_TRANS: Attagene TRANS-FACTORIAL HepG2 Assay for human Pregnane X Receptor (PXR) (AID 2283008; active = hit-call score of the fitted dose curve at least 0.9, where 1 is the maximum)
How it was run: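 Transient HepG2 transfectants carrying multiplexed reporter transcription units; PXR activity read through a Gal4 chimera. 24 h exposure. RT-PCR/CE fluorescence; upward curve fit referenced to DMSO.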

[10] = biological target: human Retinoic Acid Receptor gamma (RARg), RARG (gene 5916) (UniProt P13631); test: ATG_RARg_TRANS: Attagene TRANS-FACTORIAL HepG2 Assay for human Retinoic Acid Receptor gamma (RARg) (AID 2283009; active = hit-call score of the fitted dose curve at least 0.9, where 1 is the maximum)
How it was run: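 Readout: reporter transcript levels via RT-PCR, 6-FAM primer-extension labelling, HpaI digestion and capillary electrophoresis. Cells: HepG2 carrying transfected RARg-GAL4 chimera plus UAS reporter set. Dosing 24 h; DMSO negative control.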

[11] = biological target: human Retinoic Acid Receptor beta (RARb), RARB (gene 5915) (UniProt P10826); test: ATG_RARb_TRANS: Attagene TRANS-FACTORIAL HepG2 Assay for human Retinoic Acid Receptor beta (AID 2283004; active = hit-call score of the fitted dose curve at least 0.9, where 1 is the maximum)
How it was run: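 Fluorescent capillary-electrophoresis detection of GAL4-UAS reporter mRNA defines the endpoint, with induction over DMSO-treated wells scored as activity. Transiently transfected human hepatoma HepG2 cells expressing exogenous NR–Gal4 proteins are exposed to test chemicals for 24 h.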

[12] = biological target: Retinoic acid receptor alpha (Homo sapiens) (UniProt P10276); test: ATG_RARa_TRANS: Attagene TRANS-FACTORIAL HepG2 Assay for human Retinoic Acid Receptor alpha (RARa) (AID 2283005; active = hit-call score of the fitted dose curve at least 0.9, where 1 is the maximum)
How it was run: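 Reporter transcripts, measured by RT-PCR with fluorescent labeling and capillary electrophoresis after 24 h dosing, reflect activity of an exogenous human RARa–GAL4 fusion in transiently transfected HepG2. Fitted for increase relative to DMSO.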

[13] = biological target: Peroxisome proliferator-activated receptor gamma (Homo sapiens) (UniProt P37231); test: ATG_PPARg_TRANS: Attagene TRANS-FACTORIAL HepG2 Assay for human Peroxisome Proliferator-activated Receptor-gamma (PPARg) (AID 2283007; active = hit-call score of the fitted dose curve at least 0.9, where 1 is the maximum)
How it was run: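 HepG2 cells are transiently transfected with GAL4-UAS reporter units driven by chimeric NR-Gal4 fusions and dosed for 24 h. Reporter mRNA is quantified by RT-PCR, 6-FAM labelling, HpaI digestion and capillary electrophoresis. Induction is scored against DMSO.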

[14] = biological target: human RAR-related Orphan Receptor beta (RORb), RORB (gene 6096) (UniProt Q92753); test: ATG_RORb_TRANS: Attagene TRANS-FACTORIAL HepG2 Assay for human RAR-related Orphan Receptor beta (RORb) (AID 2283010; active = hit-call score of the fitted dose curve at least 0.9, where 1 is the maximum)
How it was run: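 HepG2, transient MRTU transfection (GAL4-UAS reporters, exogenous NR-Gal4 chimeras); 24 h compound exposure; total RNA → RT-PCR → 6-FAM primer extension → HpaI digest → CE fluorescence. Positive direction vs DMSO baseline.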

Measured: AC50

human Retinoic Acid Receptor gamma (RARg), RARG (gene 5916), sequence (P13631 whole entry, looked up, the tested form may be a part): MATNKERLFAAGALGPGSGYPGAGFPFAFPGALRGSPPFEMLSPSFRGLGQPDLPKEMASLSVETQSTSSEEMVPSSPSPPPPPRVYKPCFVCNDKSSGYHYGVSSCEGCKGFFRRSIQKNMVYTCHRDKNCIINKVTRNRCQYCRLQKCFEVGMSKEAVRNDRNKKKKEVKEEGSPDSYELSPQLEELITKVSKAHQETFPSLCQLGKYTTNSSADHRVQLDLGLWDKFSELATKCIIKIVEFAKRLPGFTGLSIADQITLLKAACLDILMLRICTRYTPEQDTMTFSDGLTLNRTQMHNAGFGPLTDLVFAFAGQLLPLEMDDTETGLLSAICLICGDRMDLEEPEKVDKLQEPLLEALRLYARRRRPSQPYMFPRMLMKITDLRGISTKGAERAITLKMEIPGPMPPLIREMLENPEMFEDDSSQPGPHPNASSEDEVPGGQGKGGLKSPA
human Retinoic Acid Receptor beta (RARb), RARB (gene 5915), sequence (P10826 whole entry, looked up, the tested form may be a part): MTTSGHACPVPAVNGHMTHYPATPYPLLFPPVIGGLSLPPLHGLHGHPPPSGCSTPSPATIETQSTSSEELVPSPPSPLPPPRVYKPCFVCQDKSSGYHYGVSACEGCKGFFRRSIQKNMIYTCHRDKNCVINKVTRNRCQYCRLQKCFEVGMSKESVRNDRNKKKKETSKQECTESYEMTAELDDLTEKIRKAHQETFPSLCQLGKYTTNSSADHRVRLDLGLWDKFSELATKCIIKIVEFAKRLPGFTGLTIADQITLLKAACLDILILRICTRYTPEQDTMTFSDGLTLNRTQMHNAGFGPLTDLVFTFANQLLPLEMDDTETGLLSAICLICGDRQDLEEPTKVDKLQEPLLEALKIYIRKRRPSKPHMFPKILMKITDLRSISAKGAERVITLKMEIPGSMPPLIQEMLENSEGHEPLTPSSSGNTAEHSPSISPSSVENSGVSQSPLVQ
human RAR-related Orphan Receptor beta (RORb), RORB (gene 6096), sequence (Q92753 whole entry, looked up, the tested form may be a part): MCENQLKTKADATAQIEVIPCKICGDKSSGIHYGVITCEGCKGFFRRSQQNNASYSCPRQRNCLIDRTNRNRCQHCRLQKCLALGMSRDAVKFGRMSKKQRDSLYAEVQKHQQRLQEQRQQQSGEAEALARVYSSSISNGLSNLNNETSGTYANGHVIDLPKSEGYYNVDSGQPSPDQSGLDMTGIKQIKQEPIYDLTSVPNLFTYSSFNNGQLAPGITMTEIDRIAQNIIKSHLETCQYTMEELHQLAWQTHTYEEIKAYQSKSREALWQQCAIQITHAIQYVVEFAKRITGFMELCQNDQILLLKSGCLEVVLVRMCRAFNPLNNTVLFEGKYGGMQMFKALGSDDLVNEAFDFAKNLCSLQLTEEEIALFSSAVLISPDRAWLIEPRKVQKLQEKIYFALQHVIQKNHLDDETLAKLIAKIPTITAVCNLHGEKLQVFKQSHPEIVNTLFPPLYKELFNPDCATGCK
human Peroxisome Proliferator-activated Receptor delta (PPARd), PPARD (gene 5467), sequence (Q03181 whole entry, looked up, the tested form may be a part): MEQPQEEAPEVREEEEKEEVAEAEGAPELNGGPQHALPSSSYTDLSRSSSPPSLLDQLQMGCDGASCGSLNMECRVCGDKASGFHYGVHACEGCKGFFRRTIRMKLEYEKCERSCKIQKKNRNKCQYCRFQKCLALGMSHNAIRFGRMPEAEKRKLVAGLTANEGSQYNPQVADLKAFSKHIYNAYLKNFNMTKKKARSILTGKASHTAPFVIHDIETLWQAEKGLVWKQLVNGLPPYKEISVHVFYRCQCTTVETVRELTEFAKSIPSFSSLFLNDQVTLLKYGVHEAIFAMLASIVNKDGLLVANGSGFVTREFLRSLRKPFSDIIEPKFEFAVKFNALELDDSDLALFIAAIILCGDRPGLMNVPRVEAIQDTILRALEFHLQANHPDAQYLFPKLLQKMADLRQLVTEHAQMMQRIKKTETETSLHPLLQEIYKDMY
Cellular tumor antigen p53 (Homo sapiens), sequence (P04637 whole entry, looked up): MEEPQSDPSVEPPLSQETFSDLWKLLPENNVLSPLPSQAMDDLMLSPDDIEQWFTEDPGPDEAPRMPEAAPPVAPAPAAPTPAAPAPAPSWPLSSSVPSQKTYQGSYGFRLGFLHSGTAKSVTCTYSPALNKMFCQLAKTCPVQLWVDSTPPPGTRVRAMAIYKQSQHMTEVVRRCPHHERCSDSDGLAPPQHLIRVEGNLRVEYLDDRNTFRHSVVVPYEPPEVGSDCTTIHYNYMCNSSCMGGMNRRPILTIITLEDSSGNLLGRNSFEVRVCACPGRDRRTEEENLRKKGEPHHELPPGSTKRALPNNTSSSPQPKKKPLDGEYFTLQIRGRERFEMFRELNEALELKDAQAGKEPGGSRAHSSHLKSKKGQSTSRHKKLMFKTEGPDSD
Myc proto-oncogene protein (Homo sapiens), sequence (P01106 whole entry, looked up, the tested form may be a part): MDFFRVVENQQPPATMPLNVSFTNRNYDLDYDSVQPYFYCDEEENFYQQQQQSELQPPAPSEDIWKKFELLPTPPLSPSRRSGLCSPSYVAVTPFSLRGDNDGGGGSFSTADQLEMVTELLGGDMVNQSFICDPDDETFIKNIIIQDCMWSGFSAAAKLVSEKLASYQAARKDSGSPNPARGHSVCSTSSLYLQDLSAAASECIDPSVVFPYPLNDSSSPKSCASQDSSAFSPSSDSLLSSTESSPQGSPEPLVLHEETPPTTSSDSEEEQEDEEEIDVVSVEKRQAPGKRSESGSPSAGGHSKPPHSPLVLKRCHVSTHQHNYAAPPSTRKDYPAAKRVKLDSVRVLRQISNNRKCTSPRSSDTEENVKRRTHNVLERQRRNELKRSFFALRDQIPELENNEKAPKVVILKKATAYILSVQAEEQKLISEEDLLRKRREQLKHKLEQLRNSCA
Nuclear receptor subfamily 1 group I member 2 (Homo sapiens), sequence (O75469 whole entry, looked up, the tested form may be a part): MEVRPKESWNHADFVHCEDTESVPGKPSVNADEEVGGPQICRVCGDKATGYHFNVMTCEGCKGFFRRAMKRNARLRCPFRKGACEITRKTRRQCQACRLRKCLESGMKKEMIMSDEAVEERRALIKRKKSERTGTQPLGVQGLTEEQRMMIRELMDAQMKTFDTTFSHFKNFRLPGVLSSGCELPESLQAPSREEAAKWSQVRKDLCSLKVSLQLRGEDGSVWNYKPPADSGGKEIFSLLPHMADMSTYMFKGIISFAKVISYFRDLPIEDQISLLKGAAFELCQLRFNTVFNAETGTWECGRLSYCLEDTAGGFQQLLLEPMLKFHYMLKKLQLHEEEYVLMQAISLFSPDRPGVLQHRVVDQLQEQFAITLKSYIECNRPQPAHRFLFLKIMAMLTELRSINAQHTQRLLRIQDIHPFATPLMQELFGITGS
Retinoic acid receptor alpha (Homo sapiens), sequence (P10276 whole entry, looked up, the tested form may be a part): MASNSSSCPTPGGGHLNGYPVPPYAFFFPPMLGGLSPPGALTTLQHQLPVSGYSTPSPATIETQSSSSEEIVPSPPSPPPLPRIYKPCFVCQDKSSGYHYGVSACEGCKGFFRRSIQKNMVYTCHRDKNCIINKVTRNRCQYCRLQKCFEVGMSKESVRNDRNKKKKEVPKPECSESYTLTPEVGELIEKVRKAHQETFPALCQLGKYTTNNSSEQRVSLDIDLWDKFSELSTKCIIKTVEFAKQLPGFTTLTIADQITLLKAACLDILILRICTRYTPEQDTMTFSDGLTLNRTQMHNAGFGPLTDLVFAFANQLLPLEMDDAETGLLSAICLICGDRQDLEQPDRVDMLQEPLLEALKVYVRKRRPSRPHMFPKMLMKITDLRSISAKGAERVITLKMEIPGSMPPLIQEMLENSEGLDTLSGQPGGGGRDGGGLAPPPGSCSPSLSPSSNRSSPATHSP
Peroxisome proliferator-activated receptor gamma (Homo sapiens), sequence (P37231 whole entry, looked up, the tested form may be a part): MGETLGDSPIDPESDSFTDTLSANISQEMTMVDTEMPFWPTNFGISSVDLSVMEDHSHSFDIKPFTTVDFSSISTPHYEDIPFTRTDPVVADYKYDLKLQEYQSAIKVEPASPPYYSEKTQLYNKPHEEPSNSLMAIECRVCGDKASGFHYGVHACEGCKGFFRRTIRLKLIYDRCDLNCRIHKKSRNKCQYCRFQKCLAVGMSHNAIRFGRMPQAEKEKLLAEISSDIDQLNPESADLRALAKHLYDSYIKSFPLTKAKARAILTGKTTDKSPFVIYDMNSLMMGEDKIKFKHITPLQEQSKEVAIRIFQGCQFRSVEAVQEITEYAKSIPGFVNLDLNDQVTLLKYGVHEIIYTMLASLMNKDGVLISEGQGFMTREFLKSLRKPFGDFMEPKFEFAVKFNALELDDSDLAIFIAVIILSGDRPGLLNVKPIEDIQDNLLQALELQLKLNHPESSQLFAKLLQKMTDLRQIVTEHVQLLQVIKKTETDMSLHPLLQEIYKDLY
human Peroxisome Proliferator-activated Receptor alpha (PPARa), PPARA (gene 5465), sequence (Q07869 whole entry, looked up, the tested form may be a part): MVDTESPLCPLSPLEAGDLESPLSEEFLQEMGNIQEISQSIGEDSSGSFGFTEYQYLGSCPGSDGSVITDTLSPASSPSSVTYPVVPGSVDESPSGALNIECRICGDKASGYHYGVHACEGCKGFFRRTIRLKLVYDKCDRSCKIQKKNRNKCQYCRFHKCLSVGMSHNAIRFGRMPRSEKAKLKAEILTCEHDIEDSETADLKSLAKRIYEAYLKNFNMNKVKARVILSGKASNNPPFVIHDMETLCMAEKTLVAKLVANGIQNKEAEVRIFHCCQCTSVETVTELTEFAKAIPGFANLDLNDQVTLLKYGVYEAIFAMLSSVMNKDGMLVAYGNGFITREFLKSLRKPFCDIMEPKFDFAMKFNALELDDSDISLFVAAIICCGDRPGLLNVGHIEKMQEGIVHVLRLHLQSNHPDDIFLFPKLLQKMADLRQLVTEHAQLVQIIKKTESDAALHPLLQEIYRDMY

Nc1c(Cl)cc(Cl)cc1[N+](=O)[O-]
active: [4] 41.5 µM | [9] 16.5 µM
not listed: [11] | [12] | [13] | [14]
inactive: all other assays above

C=CC(=O)OCCC#N
active: [3] 50.9 µM | [4] 25.9 µM | [5] 44.1 µM | [6] 164 µM | [13] 6.89 µM
not listed: [8]
inactive: all other assays above

Cc1cccc(Nc2ccccc2)c1
inactive: [1] | [2] | [3] | [5] | [6] | [7] | [9]
active: [4] 70.6 µM | [13] 85.4 µM

CCCCCCCCCCCCN1CCCCCC1=O
active: [4] 10.9 µM | [9] 1.93 µM
not listed: [11] | [12] | [14]
inactive: all other assays above

COc1cc([C@@H]2c3cc4c(cc3[C@@H](O[C@@H]3O[C@@H]5CO[C@@H](C)O[C@H]5[C@H](O)[C@H]3O)[C@H]3COC(=O)[C@H]23)OCO4)cc(OC)c1O
not listed: [9] | [10] | [11] | [12]
inactive: all other assays above

Cc1cc(S(=O)(=O)O)ccc1N=Nc1c(O)ccc2ccccc12
not listed: [8]
inactive: all other assays above

Nc1ccc(Cl)c([N+](=O)[O-])c1
not listed: [8] | [10] | [11] | [12] | [14]
inactive: all other assays above

CCCCCCOC(=O)C(C)C
inactive: [1] | [2] | [3] | [4] | [5] | [6] | [7] | [13]

OCC#CCO
not listed: [8] | [9] | [10] | [14]
inactive: all other assays above

CC(C)C[C@H](NC(=O)OCC1c2ccccc2-c2ccccc21)C(=O)O
inactive: [1] | [2] | [3] | [5] | [6]
active: [4] 31.1 µM | [7] 40 µM | [13] 23.1 µM | [9] 12.5 µM

COCCOC(=O)c1ccccc1C(=O)OCCOC
not listed: [10] | [11] | [12]
inactive: all other assays above

CC1=NN(c2ccc(S(=O)(=O)O)cc2)C(=O)C1
not listed: [8] | [13]
inactive: all other assays above

COC(CC(C)CCCC(C)(C)O)OC (stereo unspecified)
not listed: [8] | [10] | [13] | [14]
inactive: all other assays above

CC(C)c1ccccc1O
not listed: [8] | [11] | [12] | [13] | [14]
inactive: all other assays above

O=C(Nc1ccc2c(c1)Cc1ccccc1-2)C(F)(F)F
active: [4] 24.8 µM | [5] 24.5 µM | [9] 27.7 µM
not listed: [8] | [10] | [11] | [14]
inactive: all other assays above

OCCc1ccccc1
not listed: [8] | [10] | [13] | [14]
inactive: all other assays above

NCc1ccco1
not listed: [8] | [11] | [12] | [13]
inactive: all other assays above

CC=Cc1ccc(OC)c(OC)c1
active: [9] 27.6 µM
not listed: [8] | [10] | [11] | [12] | [14]
inactive: all other assays above

O=C(O)c1cc(C(=O)O)cc([N+](=O)[O-])c1
not listed: [8] | [10] | [12] | [13] | [14]
inactive: all other assays above

CC(=O)CC(=O)Nc1ccc(C)cc1C
inactive: [1] | [2] | [3] | [4] | [5] | [6] | [7] | [9]

Cc1c(Cl)cccc1[N+](=O)[O-]
inactive: [1] | [2] | [3] | [4] | [5] | [6] | [8] | [9]

CC(C)C(OC(=O)c1ccccc1)C(C)(C)COC(=O)c1ccccc1 (stereo unspecified)
active: [9] 2.45 µM
not listed: [7] | [11] | [12] | [14]
inactive: all other assays above

C=C[Si]1(C)O[Si](C)(C=C)O[Si](C)(C=C)O[Si](C)(C=C)O1 (stereo unspecified)
inactive: [1] | [2] | [5] | [6] | [13]
active: [3] 19.8 µM | [4] 12 µM | [9] 4.48 µM
